Screens (PubChem)
An excerpt weighted towards active compounds, which were near 3.8% of everything screened.
HSF-1 act: increases HSF-1 driven luciferase reporter signal | NIH3T3-HGL HSF-1 luciferase reporter, MG132, 8 h; 100% = twice DMSO control signal | AID 504408 | 300,000 compounds, 1.7% hits | activation, % at 9 µM;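 active = mean replicate activation of at least 50% with a set share of replicates each reaching 50%; inconclusive = only one of those two conditions met; inactive = mean below 50% and too few replicates reaching it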;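 also: 0% = median of the neutral control wells and 100% = twice that signal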
HSF1 inh: HSF1 inhibition; NIH3T3-HGL HSE-luciferase, MG132-induced, luminescence 8 h; hits give low values; activity change, negative = inhibition, % at 7.5 µM (by protocol); 300,000 compounds, 0.77% hits; AID 2098;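 active = more than half of replicate wells show activity change below -50%, luminescence cut by over half; inconclusive = some wells, but at most half, below -50%; inactive = no replicate well below -50%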;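 also: luciferase reports HSF-1 transcriptional activity via heat shock element; 0% = median of DMSO wells and -100% = zero luminescence signal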
HSP90 inh: inhibitors of HSP90 luciferase refolding in rabbit reticulocyte lysate. inhibition, % at 5.6 µM. 290,000 compounds, 0.91% hits. luciferase refolding luminescence, 3 h;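 active = inhibition above the screen-wide mean plus 3 SD, computed separately per campaign, cut at about 16% in these data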;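 also: 0% = DMSO wells and 100% = 60 µM geldanamycin wells; inhibitors lower the luminescence because luciferase stays unfolded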
Hsp70 act: Hsp70 transcriptional activation, primary screen | HeLa Hsp70 promoter luciferase reporter, luminescence; scaled: vehicle 0, proteasome-inhibitor control 100% | activation, % at 10 µM | 200,000 compounds, 0.04% hits | AID 1203;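 active = activation above the mean across all tested compounds plus 3 SD, cutoff set per campaign, cut at about 5.5% in these data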;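 also: 100% = MG132 at 30 µM as the positive control and 0% = DMSO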
NALP1 inh: blocks the NALP1 inflammasome reconstituted in yeast; S. cerevisiae NALP1/ASC/caspase-1 growth, X-gal OD620, 72 h; inhibition, % at 10 µM; 280,000 compounds, 0.61% hits; AID 2071; in the data active = inhibition mostly above about 24%, no sharp cut-off; inactive = mostly below about 32%
pCIP destab: compounds decreasing mouse p/CIP protein stability; Q05BA5; F442A p/CIP-EGFP cells, EGFP fluorescence, 16 h; decrease of EGFP signal, % at 10 µM; 290,000 compounds, 0.01% hits;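 active = EGFP signal decrease of at least 30% at 10 µM or well 3 SD below plate mean, unless failing retest; inactive = the rest, including hits failing retest or dose response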
Starred values were filed as active, the others as inactive; ? = inconclusive; · = no result shown; ! = not active in a repeat.

SMILES	HSF-1 act	HSF1 inh	HSP90 inh	Hsp70 act	NALP1 inh	pCIP destab
N#Cc1cccc(C#N)c1NCC1CCCO1 (stereo not drawn)	24	3	1	·	21	-4
O=C1C=C(Nc2ccccc2O)c2ccccc2C1=O	84*	58	4	0	-3	-28
O=C(Nc1ccc(N2CCN(C(=O)c3ccc(Cl)cc3)CC2)cc1)c1ccc([N+](=O)[O-])o1	-6	6	0	0	1	-22
COc1c(C)cccc1C(=O)Nc1ccc(OCC(=O)N2CCOCC2)cc1C	-17	-4	-1	·	0	-2
COc1ccc(C(=O)N2c3cc4c(cc3C(C)=CC2(C)C)OCO4)cc1	1	-4	4	0	26*	6
O=C(C[n+]1cccc(NC(=O)c2ccccc2)c1)c1cccc([N+](=O)[O-])c1	11	-3	-2	0	20	-2
Cc1cc(/C=C2\Cc3ccccc3C2=O)c(C)n1-c1ccccc1	-74	-75*	6	0	38	2
N#CCC(=O)Nc1ccc(C(=O)OCC(=O)Nc2ccccc2-c2ccccc2)cc1	-31	-16	0	0	-2	-10
O=C1CCC/C(=N\NC(=O)c2ccc(COc3ccccc3-c3ccccc3)cc2)C1	72*	31	-1	0	-11	-2
CN1CCC(=NNC(=O)c2ccc(N(Cc3ccccc3Cl)S(C)(=O)=O)cc2)CC1	?	1	2	0	33	-8
CCCCCCCCCCCCCCCCn1cc[n+](C)c1	-29	-26	0	0	94*!	-13
Cc1c(Cl)cccc1NC(=S)N1CCN(C(=O)c2ccco2)CC1	-5	-3	2	·	6	-7
Cc1cccc(-c2nn(-c3ccccc3)cc2C(=O)NCC(c2cccs2)N2CCOCC2)c1 (stereo not drawn)	15	12	·	·	·	·
Cc1cc(NS(=O)(=O)c2ccc(NC(=O)/C=C/c3ccco3)cc2)nc(C)n1	-8	-4	0	·	38*	-6
COc1ccc(-c2c(C)nn3c(Cl)c(C)c(C)nc23)cc1	60*	29	0	·	14	-17
CCn1nc(C(=O)NNC(=O)COc2ccccc2C)c2ccccc2c1=O	57*	22	1	0	23	2
CN(C)/C=C/C(=O)c1ccncc1	23	13	2	0	5	-9
CCOc1ccc(NC(=O)c2cccc(NC(=O)c3ccccc3)c2)cc1	8	-1	3	·	3	-13
CC(C)(C)CC(=O)Nc1nnc(SCC(=O)Nc2ccccc2F)s1	0	-1	6	0	11	6
OCC1CCCN(Cc2ccc(-c3ccccc3)cc2)C1 (stereo not drawn)	-11	5	0	0	34*	-3
COc1ccc2[nH]c(=O)c(CN(C(=O)COc3ccccc3)C(C)C)cc2c1	64*	34	-1	0	-7	-10
Cc1nn(Cc2ccccc2)c(Cl)c1/C=N/NC(=O)CNc1cccc(C(F)(F)F)c1	2	1	-7	0	27	4
CCCN(C(=O)Cc1ccc(S(=O)(=O)N2CCOCC2)s1)c1c(N)n(Cc2ccccc2)c(=O)[nH]c1=O	5	-7	-5	·	0	-12
O=C(CC(C(=O)O)c1cccc(Cl)c1Cl)c1ccccc1 (stereo not drawn)	16	1	-2	·	20	2
COC(=O)c1c(NC(=O)c2ccc(C)o2)sc2c1CCCCC2	60*	29	0	0	20	3
SMILES	HSF-1 act	HSF1 inh	HSP90 inh	Hsp70 act	NALP1 inh	pCIP destab
Cc1ccc2c(c1)Sc1c(ccc3ccccc13)N2	46	39	1	·	9	3
O=C(O)c1cccc(NC2=C(Cl)C(=O)c3ccccc3C2=O)c1	-90	-88*	-7	0	0	-10
COc1ccc(CCC(C)NCc2cccc(Br)c2)cc1 (stereo not drawn)	-7	0	-2	·	24	-11
Cc1cc(C)c(S(=O)(=O)NCC2CCC(C(=O)NCCCN3CCC(C)CC3)CC2)c(C)c1 (stereo not drawn)	2	-8	-1	·	10	5
CC(=O)n1cc(N(C(=O)CCl)c2ccc([N+](=O)[O-])cc2)c2ccccc21	75*	61	7	·	-4	12
Fc1ccc(NC(=S)Nc2ccc(Cl)cc2)cc1	2	16	-5	0	7	10
CCOC(=O)CSc1cc(C)c(C#N)c2nc3ccccc3n12	58*	21	1	0	-8	1
O=C(CCN1C(=O)c2ccccc2C1=O)C1=NN[C@@H]2C(=O)N(c3ccc4c(c3)OCO4)C(=O)[C@H]12	22	-5	1	·	9	-5
CS(=O)(=O)c1ccc2nc(NC(=O)c3ccco3)sc2c1	14	16	4	0	18	-11
c1ccc(OCc2cc(-c3ccccc3)no2)cc1	61*	20	2	0	-19	11
